# In all, about 33,000 sequences were measured (“E-score (-0.5 to 0.5)”: median about -0.016, highest 2% from about 0.3 on). Only a selection was taken, and the highest values are over-represented in it overall.
# Target: T1, Yer184c (UniProt P39961)
# T1 sequence: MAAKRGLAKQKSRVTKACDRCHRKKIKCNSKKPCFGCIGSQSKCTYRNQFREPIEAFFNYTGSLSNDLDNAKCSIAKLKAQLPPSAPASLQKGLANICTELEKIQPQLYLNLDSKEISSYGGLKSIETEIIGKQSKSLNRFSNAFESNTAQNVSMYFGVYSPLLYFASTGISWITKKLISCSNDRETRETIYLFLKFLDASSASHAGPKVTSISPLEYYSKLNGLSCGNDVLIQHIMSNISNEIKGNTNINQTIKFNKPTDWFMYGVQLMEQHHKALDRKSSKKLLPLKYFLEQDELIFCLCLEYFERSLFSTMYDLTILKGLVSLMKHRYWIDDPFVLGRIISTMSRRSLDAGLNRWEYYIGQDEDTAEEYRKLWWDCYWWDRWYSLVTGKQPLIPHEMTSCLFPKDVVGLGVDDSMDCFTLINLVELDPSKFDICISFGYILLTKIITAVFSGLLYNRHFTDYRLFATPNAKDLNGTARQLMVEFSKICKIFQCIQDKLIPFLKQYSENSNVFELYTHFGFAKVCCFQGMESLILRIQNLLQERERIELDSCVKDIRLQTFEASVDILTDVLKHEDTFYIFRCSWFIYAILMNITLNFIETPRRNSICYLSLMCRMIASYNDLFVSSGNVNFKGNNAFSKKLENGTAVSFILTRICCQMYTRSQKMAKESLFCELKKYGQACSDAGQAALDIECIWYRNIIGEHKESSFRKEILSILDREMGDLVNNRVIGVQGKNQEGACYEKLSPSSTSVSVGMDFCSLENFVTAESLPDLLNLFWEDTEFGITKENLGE
# Assay: PBM E-score (8-mer binding enrichment) (E-score (-0.5 to 0.5)); higher = stronger / more preferred TF binding
# Conditions: protein concentration: 100 nM; construct: GST-full length
# Summary of the method: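 Each ungapped eight-base word and its reverse complement, pooled, received an E-score from the Universal PBM Analysis Suite. Underlying scans, normalised with masliner, recorded fluorescent anti-GST bound to GST-tagged yeast transcription factors. These were applied at about 100-200 nM to universal all-10-mer Agilent arrays double-stranded by primer extension.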
row,Sequence,PBM E-score
1,TCCGAAGA,0.376
2,AGCGGTGA,-0.0103
3,CCACGGAA,0.338
4,CGCCTAAC,-0.0428
5,CCGGATCA,0.328
6,GGTCGAAA,-0.168
7,ATGCCCCG,-0.139
8,CGCTTAAG,-0.133
9,ACGGATGC,0.203
10,CCATCCGG,0.143
11,ATGGTTTC,0.0728
12,GCGGCTCA,0.2
13,ATCTCGGG,0.219
14,CCACAGTC,-0.3
15,TCCGGACA,0.431
16,CGGGTATA,0.196
17,CTCCGGGA,0.205
18,ATCCGTTA,0.367
19,GCGAACAA,0.246
20,GTCTCGCA,-0.0807
21,CCCATTCC,-0.258
22,ATTCCGGA,0.436
23,CTGCCGTA,-0.00407
24,CGAGAGAG,0.166
25,TGAGCACA,0.0117

row,Sequence,PBM E-score
1,ACTAAGAT,0.154
2,GATCGCAC,-0.0597
3,GGCCGGCC,0.384
4,ATGCGGAA,0.271
5,AGGTAAAG,0.106
6,TCAGATCA,-0.00186
7,ATCGGATC,0.298
8,AAGTCTAA,-0.093
9,ATATCCGG,0.374
10,CCGGCCAC,0.24
11,CCAGCCCA,-0.258
12,GCCCGAGA,0.24
13,AATTTTAT,0.379
14,ACGGAACG,0.212
15,ATCTCCAG,-0.0032
16,CCCGGAGA,0.222
17,ATAATTAC,0.265
18,AAGAAATT,0.346
19,AAAACTGC,0.0178
20,TGGTTGAA,-0.0916
21,ACGCCGCG,0.0694
22,CATCTCCG,0.37
23,ATAGATCA,0.216
24,ATATTTCA,0.201
25,AACCGACG,0.189

row,Sequence,PBM E-score
1,CCTCAGCG,0.0964
2,CGCATTAG,-0.101
3,CTTCGGAC,0.325
4,TTCGGAAA,0.402
5,ATTCTTCC,0.083
6,GTCGGATA,0.122
7,AATTAATT,0.0189
8,ACTCTTCT,-0.0645
9,AGGCTTAC,-0.0812
10,ACCACAAG,-0.0787
11,ATATCCTA,-0.0362
12,AGCGGAAT,0.0752
13,AGCCGGCC,0.333
14,ATGTCCGG,0.373
15,ATCCATAA,0.168
16,CCATCTTC,0.173
17,CCGGTTGC,0.355
18,TGGCATAA,0.139
19,GGCGGAAA,0.108
20,CAGGGCTC,-0.226
21,CTCGACCC,-0.118
22,CTACGGAG,0.0895
23,CTAGAGTA,-0.0589
24,GGTACTAA,-0.00623
25,AGTTTCCC,-0.0163

row,Sequence,PBM E-score
1,AGCCGGAA,0.423
2,CTCCGCAG,-0.136
3,CCCCGGAA,0.151
4,AGCGGAGA,-0.0382
5,ACAAGTAC,0.00537
6,AATGCCGA,0.378
7,CATCCGTA,0.206
8,AGGATAAC,-0.197
9,ACGTCGCT,-0.239
10,AACCGGAC,0.212
11,CCGAGCCG,0.352
12,AAGCGCCG,0.373
13,TAATTATA,0.322
14,CCGAACAA,0.322
15,ACTCGGGA,0.199
16,GAGCCGAC,0.0364
17,TCGGCTCA,0.2
18,GCGAGCGC,0.0998
19,AGGAACAG,-0.19
20,ATTCGGAG,0.205
21,GATAACAC,0.0102
22,CTCCAAGC,-0.181
23,ATACCGGA,0.237
24,GAGCACCC,-0.141
25,CGGGCCCG,0.351

row,Sequence,PBM E-score
1,AATGCCGG,0.35
2,AACAGCTG,0.0223
3,CATGCCAG,-0.161
4,ACGAACAA,0.275
5,GATAGCGC,-0.051
6,GCCGATTA,0.274
7,AGCTAGCC,-0.0869
8,CTCCGAGC,0.271
9,ATAGTGAC,-0.0492
10,TACCGGAA,0.409
11,ACGGATCA,0.248
12,CCCGCCGA,0.193
13,AAATTCCC,-0.0964
14,AAGCTCCG,0.339
15,ATTTCGGC,0.373
16,ATCCGAGA,0.252
17,ACTTGCCG,0.142
18,ATTGTTCA,0.112
19,CAATCCTC,-0.113
20,GAACAATA,0.313
21,GTCGCGAC,0.315
22,AATATTCA,0.037
23,AACTCGAT,0.12
24,AGATCTAA,0.0189
25,CCAAGGTC,-0.16

row,Sequence,PBM E-score
1,GAGTTAGC,-0.0328
2,AGTAATAG,-0.00505
3,ATTTTTCA,0.169
4,AAGGAAAC,0.0646
5,ACAGCGGA,0.0362
6,ATTGGCCA,-0.148
7,GGCCGACC,0.028
8,GCAGAGCA,0.0245
9,AGGCGATC,-0.168
10,AACCTCTT,0.178
11,CTAAACGC,0.0164
12,CCGGCGTA,0.313
13,TCGCACAA,-0.0958
14,GTACTACA,0.0564
15,AGGCCGTA,0.178
16,GCCAACCA,-0.155
17,ACGGAAAG,0.231
18,AACGCAGT,-0.081
19,AGGCGAGG,-0.204
20,GGACCACC,-0.116
21,ATGGAGAG,-0.0917
22,CAATGGAG,-0.164
23,AACCTAAG,-0.181
24,CGATAAAA,0.333
25,ACAACCGA,0.261

row,Sequence,PBM E-score
1,CGTCCGGC,0.296
2,AGCCACTA,-0.112
3,AGTGCTTG,-0.109
4,GTAGTGGA,0.177
5,ATAGAGGG,-0.135
6,GTCTCCGA,0.243
7,ACGAATCC,0.115
8,GAATCGGA,0.318
9,CAGGAACA,-0.0366
10,TACCGGGA,0.207
11,ATATTGCG,-0.0525
12,CCGAACTA,0.323
13,TACGGCAA,0.158
14,GCGGTTGA,0.113
15,AATTAATA,0.407
16,GTAAGGAA,-0.0396
17,CTCGGCTA,0.352
18,CTATCCGA,0.119
19,ATCCGGCA,0.296
20,CAATCCGC,0.095
21,ACTTCCGC,0.166
22,AACGGACT,0.14

# — the supplement of paper PMC3334620
